# Assay results as given in PubChem BioAssay (EPA / NIEHS).
# Results filed as inconclusive are left out. Active and inactive are the calls of the source. How the source made its calls, unless noted: active means hit-call score of the fitted dose curve at least 0.9, where 1 is the maximum; inactive means score below 0.9.
# How the values were obtained:
# [1] = target: human CYP19A1, CYP19A1 (gene 1588) (UniProt P11511); experiment: NVS_ADME_hCYP19A1: NovaScreen (NVS) CYP450-related Enzyme Activity (ADME) Assay for human CYP19A1 (AID 2283098; active means hit-call score of the fitted dose curve at least 0.9, where 1 is the maximum;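 on AC50: potency for inhibitors seen as loss of fluorescent enzyme signal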)
# Chain of human CYP19A1, CYP19A1 (gene 1588) (P11511 whole entry, looked up): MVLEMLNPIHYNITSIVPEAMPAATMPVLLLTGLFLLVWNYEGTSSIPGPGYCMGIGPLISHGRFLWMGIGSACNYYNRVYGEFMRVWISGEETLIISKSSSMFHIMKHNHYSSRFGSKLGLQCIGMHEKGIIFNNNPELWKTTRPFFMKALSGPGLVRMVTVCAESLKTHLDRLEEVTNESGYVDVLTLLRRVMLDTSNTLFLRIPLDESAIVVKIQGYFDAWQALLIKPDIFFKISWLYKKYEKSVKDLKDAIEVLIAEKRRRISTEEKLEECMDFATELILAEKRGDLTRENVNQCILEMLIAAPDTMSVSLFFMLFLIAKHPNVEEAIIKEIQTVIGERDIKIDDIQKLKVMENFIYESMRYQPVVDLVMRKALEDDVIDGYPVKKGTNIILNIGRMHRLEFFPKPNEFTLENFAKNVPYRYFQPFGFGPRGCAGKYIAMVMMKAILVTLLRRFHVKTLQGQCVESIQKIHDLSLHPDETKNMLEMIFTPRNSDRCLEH
# Procedure, shortened: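 Cell-free enzyme assay with recombinant protein and a specific fluorogenic substrate, read by fluorescence intensity 0.5 h after dosing. Primary screen ran in duplicate at 10 uM; actives were retested in concentration series. Loss of signal versus acetonitrile baseline.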
# [2] = read-out: Monokine induced gamma interferon (MIG), CXCL9 (gene 4283); experiment: BSK_SAg_MIG: BioMAP Diversity Plus: SAg Assay for Monokine induced gamma interferon (MIG) Biomarker Activity (AID 2283092); details: primary human HUVEC with PBMC; actives raise or lower the signal
# Procedure, shortened: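 HUVEC plus human PBMC co-culture, chemicals dosed and MIG (CXCL9) quantified by ELISA at 24 h. Bidirectional curve fitting against DMSO as negative control and baseline, so both gain and loss of signal count as activity.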
# [3] = BSK_SAg_PBMCCytotoxicity: PBMC Cytotoxicity Assessment in the BioMAP Diversity Plus: SAg Assay (AID 2283093); details: primary human HUVEC with PBMC;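 further: PBMC viability measured as Alamar Blue reduction fluorescence at 546/580 nm; fitted both ways against DMSO so a hit may be loss or gain of signal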
# Procedure, shortened: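 Human umbilical vein endothelial cells co-cultured with PBMC; PBMC (75,000/well) pre-treated with compound 1 h, then activated with SEB and TSST-1 (20 ng/mL final each) for 90 h. Alamar Blue added 6 h, fluorescence 546/580 nm; bidirectional fit versus DMSO.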
# [4] = read-out: Interleukin-8 (IL8), CXCL8 (gene 3576); experiment: BSK_SAg_IL8: BioMAP Diversity Plus: SAg Assay for Interleukin-8 (IL8) Biomarker Activity (AID 2283094); details: primary human HUVEC with PBMC; actives raise or lower the signal
# Procedure, shortened: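 Human umbilical vein endothelial cells co-cultured with peripheral blood mononuclear cells; IL-8 measured by ELISA 24 h after chemical dosing. Bidirectional concentration-response fitting used DMSO as negative control and activity baseline.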
# [5] = BSK_SAg_Proliferation: Cell Proliferation Assessment in the BioMAP Diversity Plus: SAg Assay (AID 2283095); details: primary human HUVEC with PBMC;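 further: relative cell number as total protein by SRB absorbance in sub-confluent culture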
# Procedure, shortened: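 Human umbilical vein endothelial cells co-cultured with peripheral blood mononuclear cells; total protein measured by sulforhodamine B staining (0.1% SRB after 10% TCA fixation), absorbance at 560 nm, at 96 h. Bidirectional fit against DMSO baseline.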
# [6] = BSK_SAg_SRB: Viability Assessment in the BioMAP Diversity Plus: SAg Assay (AID 2283096); details: primary human HUVEC with PBMC;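 further: cells read one day after compound addition; hits may be either gain or loss of signal compared with DMSO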
# Procedure, shortened: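 Endothelial/PBMC primary human co-culture; compound 24 h; fix 10% TCA, stain 0.1% SRB, A560; protein content as cytotoxicity proxy; bidirectional curve fit, DMSO = baseline.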
# [7] = target: human Ephrin type-A Receptor 1 (EphA1), EPHA1 (gene 2041) (UniProt P21709); experiment: NVS_ENZ_hEphA1: NovaScreen (NVS) Enzymatic Assay for human Ephrin type-A Receptor 1 (EphA1) (AID 2283158; active means hit-call score of the fitted dose curve at least 0.9, where 1 is the maximum;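 further: activity is signal loss versus DMSO meaning EphA1 kinase inhibition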)
# Chain of human Ephrin type-A Receptor 1 (EphA1), EPHA1 (gene 2041) (P21709 whole entry, looked up): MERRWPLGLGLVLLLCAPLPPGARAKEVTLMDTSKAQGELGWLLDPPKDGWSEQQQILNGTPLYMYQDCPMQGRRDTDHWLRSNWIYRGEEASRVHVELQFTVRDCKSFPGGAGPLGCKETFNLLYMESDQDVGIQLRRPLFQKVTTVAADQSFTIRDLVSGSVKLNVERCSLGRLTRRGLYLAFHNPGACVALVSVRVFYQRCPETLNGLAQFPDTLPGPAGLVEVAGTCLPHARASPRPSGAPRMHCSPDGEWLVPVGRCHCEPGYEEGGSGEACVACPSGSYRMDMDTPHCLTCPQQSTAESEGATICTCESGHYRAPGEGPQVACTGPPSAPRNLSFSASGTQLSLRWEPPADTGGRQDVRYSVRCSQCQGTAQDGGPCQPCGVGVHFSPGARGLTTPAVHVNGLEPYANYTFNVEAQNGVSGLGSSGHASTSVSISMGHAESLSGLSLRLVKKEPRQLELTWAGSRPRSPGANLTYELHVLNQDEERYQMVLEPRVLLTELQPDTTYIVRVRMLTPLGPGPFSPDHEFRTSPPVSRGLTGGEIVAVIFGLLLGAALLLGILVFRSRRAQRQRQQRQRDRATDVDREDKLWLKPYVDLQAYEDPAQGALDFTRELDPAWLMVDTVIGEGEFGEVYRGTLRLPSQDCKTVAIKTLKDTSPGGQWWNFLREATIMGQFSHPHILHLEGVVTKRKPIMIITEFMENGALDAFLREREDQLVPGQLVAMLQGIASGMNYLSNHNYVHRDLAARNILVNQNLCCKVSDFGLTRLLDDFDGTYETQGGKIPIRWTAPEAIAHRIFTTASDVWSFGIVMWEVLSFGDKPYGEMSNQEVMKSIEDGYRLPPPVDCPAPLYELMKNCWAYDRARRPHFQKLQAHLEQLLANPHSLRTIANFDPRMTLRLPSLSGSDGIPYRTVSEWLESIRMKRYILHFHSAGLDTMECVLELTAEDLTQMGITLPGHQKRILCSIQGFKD
# Procedure, shortened: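 Cell-free kinase activity with recombinant protein, 1 hour after dosing; product separated by electrophoretic mobility shift, fluorescence read. Primary screen at 25 uM in duplicate; hits run as concentration-response up to 50 uM, relative to DMSO.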
# [8] = target: human Matrix Metalloproteinase-9 (MMP9), MMP9 (gene 4318) (UniProt P14780); experiment: NVS_ENZ_hMMP9: NovaScreen (NVS) Enzymatic Assay for human Matrix Metalloproteinase-9 (MMP9) (AID 2283190; active means hit-call score of the fitted dose curve at least 0.9, where 1 is the maximum;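 further: cell-free recombinant MMP9 protease activity read by fluorescent substrate signal; active means inhibition seen as loss of fluorescence signal versus DMSO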)
# Chain of human Matrix Metalloproteinase-9 (MMP9), MMP9 (gene 4318) (P14780 whole entry, looked up): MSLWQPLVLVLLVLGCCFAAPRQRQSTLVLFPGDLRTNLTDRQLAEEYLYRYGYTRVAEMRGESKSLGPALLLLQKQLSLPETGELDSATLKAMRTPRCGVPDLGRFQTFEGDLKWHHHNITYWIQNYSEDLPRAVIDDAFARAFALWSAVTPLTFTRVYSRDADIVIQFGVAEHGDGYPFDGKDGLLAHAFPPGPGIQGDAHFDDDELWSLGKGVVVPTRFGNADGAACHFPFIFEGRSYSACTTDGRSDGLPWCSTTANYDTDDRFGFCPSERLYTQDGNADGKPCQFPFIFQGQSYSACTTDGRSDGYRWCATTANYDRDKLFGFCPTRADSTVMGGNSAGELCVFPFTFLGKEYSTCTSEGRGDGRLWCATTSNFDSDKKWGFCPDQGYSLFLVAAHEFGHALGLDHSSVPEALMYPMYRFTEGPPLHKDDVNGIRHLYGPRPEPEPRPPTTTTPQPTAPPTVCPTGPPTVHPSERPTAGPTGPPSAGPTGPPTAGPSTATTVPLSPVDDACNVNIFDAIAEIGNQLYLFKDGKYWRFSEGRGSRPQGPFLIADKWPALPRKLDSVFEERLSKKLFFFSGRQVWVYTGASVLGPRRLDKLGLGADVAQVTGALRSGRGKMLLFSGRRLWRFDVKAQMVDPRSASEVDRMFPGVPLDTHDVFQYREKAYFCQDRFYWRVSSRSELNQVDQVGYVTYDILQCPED
# Procedure, shortened: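 Cell-free recombinant MMP9 enzyme activity measured by fluorescence intensity 1 h after dosing. Primary screen in duplicate at 25 uM, actives followed in concentration series; loss of signal relative to DMSO.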
# [9] = target: human Phosphodiesterase 10 (PDE10), PDE10A (gene 10846) (UniProt Q9Y233); experiment: NVS_ENZ_hPDE10: NovaScreen (NVS) Enzymatic Assay for human Phosphodiesterase 10 (PDE10) (AID 2283195; active means hit-call score of the fitted dose curve at least 0.9, where 1 is the maximum)
# Chain of human Phosphodiesterase 10 (PDE10), PDE10A (gene 10846) (Q9Y233 whole entry, looked up): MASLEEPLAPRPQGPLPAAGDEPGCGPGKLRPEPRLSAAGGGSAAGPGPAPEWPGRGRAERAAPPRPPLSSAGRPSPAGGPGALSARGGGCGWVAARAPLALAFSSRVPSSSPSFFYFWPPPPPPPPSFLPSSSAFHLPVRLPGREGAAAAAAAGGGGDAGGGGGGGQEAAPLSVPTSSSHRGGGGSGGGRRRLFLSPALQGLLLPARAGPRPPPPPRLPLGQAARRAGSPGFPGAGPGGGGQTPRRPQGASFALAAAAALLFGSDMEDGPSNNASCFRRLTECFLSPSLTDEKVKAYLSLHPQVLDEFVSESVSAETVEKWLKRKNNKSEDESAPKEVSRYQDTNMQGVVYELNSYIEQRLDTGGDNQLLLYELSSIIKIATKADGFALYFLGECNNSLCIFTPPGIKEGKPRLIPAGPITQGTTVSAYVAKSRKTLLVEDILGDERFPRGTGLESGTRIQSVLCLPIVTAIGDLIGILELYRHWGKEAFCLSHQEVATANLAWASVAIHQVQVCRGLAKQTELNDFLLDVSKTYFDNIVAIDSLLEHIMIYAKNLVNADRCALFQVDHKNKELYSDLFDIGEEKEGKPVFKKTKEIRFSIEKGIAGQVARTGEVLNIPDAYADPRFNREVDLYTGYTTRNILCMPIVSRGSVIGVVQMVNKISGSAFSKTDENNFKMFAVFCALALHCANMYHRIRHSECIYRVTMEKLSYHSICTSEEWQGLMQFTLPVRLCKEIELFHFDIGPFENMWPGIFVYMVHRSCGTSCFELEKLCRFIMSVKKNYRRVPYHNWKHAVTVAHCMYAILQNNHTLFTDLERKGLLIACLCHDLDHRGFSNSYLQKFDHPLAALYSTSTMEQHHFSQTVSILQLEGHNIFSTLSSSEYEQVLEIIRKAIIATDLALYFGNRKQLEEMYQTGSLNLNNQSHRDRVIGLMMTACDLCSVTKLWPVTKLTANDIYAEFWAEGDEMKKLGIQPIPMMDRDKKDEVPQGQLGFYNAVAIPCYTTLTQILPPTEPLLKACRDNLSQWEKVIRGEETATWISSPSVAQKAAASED
# Procedure, shortened: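 Fluorescence/mobility-shift readout of PDE10A enzyme activity, taken 1 h post-dosing. Primary screen in duplicate at 25 uM; actives (e.g. ≥30% inhibition) retested as singleton concentration-response, top concentration 50 uM.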
# [10] = target: human Protein Tyrosine Phosphatase Non-receptor Type 6 (PTPN6), PTPN6 (gene 5777) (UniProt P29350); experiment: NVS_ENZ_hPTPN6: NovaScreen (NVS) Enzymatic Assay for human Protein Tyrosine Phosphatase Non-receptor Type 6 (PTPN6) (AID 2283210; active means hit-call score of the fitted dose curve at least 0.9, where 1 is the maximum)
# Chain of human Protein Tyrosine Phosphatase Non-receptor Type 6 (PTPN6), PTPN6 (gene 5777) (P29350 whole entry, looked up): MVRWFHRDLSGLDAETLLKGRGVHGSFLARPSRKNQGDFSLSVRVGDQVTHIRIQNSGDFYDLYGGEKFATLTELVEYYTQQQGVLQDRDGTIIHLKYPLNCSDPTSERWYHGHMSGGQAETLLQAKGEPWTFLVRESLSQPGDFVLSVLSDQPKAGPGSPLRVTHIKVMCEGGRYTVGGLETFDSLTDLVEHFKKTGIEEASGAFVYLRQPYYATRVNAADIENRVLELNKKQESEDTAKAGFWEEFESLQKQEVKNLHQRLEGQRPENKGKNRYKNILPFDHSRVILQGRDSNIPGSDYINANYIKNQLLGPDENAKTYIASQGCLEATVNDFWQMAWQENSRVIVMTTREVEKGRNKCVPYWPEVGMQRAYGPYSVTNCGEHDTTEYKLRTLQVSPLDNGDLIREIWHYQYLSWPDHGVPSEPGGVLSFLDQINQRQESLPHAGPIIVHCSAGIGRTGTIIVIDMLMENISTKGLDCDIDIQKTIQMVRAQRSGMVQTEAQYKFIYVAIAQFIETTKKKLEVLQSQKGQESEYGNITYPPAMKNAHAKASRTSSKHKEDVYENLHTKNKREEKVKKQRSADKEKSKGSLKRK
# Procedure, shortened: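 Cell-free assay with recombinant PTPN6 expressed in SF9 cells, fluorescent substrate, product separated from substrate by electrophoretic mobility shift; read 1.33 hours after dosing. Primary screen in duplicate at 25 uM, actives retested in concentration series; DMSO baseline.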
# [11] = target: human Vascular Endothelial Growth Factor Receptor 1 (VEGFR1), FLT1 (gene 2321) (UniProt P17948); experiment: NVS_ENZ_hVEGFR1: NovaScreen (NVS) Enzymatic Assay for human Vascular Endothelial Growth Factor Receptor 1 (VEGFR1) (AID 2283226; active means hit-call score of the fitted dose curve at least 0.9, where 1 is the maximum)
# Procedure, shortened: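 Cell-free assay of recombinant human VEGFR1 kinase with substrate, measured 1 h after dosing; fluorescence with electrophoretic mobility-shift separation of substrate and product, referenced to DMSO; primary screen at 25 uM in duplicate, actives then run in concentration series.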
# [12] = target: human Phosphoinositide 3-kinase alpha (PI3Ka), PIK3CA (gene 5290) (UniProt P42336); experiment: NVS_ENZ_hPI3Ka: NovaScreen (NVS) Enzymatic Assay for human Phosphoinositide 3-kinase alpha (PI3Ka) (AID 2283196; active means hit-call score of the fitted dose curve at least 0.9, where 1 is the maximum)
# Chain of human Phosphoinositide 3-kinase alpha (PI3Ka), PIK3CA (gene 5290) (P42336 whole entry, looked up): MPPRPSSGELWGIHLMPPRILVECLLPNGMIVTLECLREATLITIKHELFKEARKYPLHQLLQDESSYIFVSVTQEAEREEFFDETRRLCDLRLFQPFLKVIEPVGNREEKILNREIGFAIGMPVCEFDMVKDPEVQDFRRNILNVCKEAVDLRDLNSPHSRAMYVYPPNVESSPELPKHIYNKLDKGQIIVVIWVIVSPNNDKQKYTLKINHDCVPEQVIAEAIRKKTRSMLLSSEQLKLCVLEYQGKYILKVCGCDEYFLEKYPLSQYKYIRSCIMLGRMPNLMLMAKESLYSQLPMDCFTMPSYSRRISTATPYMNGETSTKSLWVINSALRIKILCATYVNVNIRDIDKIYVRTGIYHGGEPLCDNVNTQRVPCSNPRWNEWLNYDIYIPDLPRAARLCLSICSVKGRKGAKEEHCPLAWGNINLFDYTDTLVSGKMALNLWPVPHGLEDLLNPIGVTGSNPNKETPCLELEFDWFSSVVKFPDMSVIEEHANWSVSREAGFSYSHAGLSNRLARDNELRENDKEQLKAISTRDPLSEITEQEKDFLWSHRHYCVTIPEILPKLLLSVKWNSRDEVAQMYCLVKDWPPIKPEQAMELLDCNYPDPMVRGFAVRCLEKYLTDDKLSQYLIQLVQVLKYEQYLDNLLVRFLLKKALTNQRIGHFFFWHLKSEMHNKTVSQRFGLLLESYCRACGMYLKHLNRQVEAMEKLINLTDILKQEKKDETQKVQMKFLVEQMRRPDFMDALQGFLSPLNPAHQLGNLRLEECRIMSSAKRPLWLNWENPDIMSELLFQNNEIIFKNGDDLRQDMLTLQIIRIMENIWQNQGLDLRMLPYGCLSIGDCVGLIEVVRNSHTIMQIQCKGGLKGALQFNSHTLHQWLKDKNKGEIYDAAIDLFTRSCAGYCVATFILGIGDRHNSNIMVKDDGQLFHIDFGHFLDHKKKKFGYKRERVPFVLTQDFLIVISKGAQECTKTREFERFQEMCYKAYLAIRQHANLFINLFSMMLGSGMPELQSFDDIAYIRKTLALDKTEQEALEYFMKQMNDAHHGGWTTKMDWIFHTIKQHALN
# Procedure, shortened: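 Recombinant human PI3Kα with fluorescent substrate, 1 h, product separated by electrophoretic mobility shift; 25 uM duplicate screen, hits (e.g., 30% inhibition) retested singly up to 50 uM; loss of signal vs DMSO.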
# [13] = target: human Caspase 5 (CASP5), CASP5 (gene 838) (UniProt P51878); experiment: NVS_ENZ_hCASP5: NovaScreen (NVS) Enzymatic Assay for human Caspase 5 (CASP5) (AID 2283137; active means hit-call score of the fitted dose curve at least 0.9, where 1 is the maximum)
# Procedure, shortened: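 Recombinant E. coli-expressed human caspase 5 in a cell-free enzyme assay; fluorescence intensity read 2 hours after chemical dosing. Single-concentration duplicate screen at 25 uM, then concentration-response up to 50 uM for hits; DMSO negative control.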
# [14] = target: human Beta-secretase (BACE), BACE1 (gene 23621) (UniProt P56817); experiment: NVS_ENZ_hBACE: NovaScreen (NVS) Enzymatic Assay for human Beta-secretase (BACE) (AID 2283140; active means hit-call score of the fitted dose curve at least 0.9, where 1 is the maximum;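 further: hits are inhibitors that reduce fluorescent substrate signal versus DMSO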)
# Procedure, shortened: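 Cell-free fluorescence-intensity assay of recombinant BACE1 expressed in SF9 cells, read 1 hour after dosing. Loss of signal indicates reduced protease activity, fitted relative to DMSO negative control. Primary screen at 25 uM in duplicate; actives followed in concentration series.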
# [15] = target: Cytochrome P450 3A4 (Homo sapiens) (UniProt P08684); experiment: NVS_ADME_hCYP3A4: NovaScreen (NVS) CYP450-related Enzyme Activity (ADME) Assay for human CYP3A4 (AID 2283110; active means hit-call score of the fitted dose curve at least 0.9, where 1 is the maximum)
# Procedure, shortened: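 Cell-free assay using insect-cell-expressed human CYP3A4 with a fluorogenic substrate; fluorescence intensity was read 0.33 hour after dosing. Loss of signal relative to acetonitrile vehicle indicated inhibition. Primary single-concentration screen at 10 uM, in duplicate, then concentration series.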
smiles,measurement,setting,value
CN(C)CCCN,outcome,[1],inactive
CC1COc2ccccc2N1C(=O)C(Cl)Cl (stereo not drawn),outcome,[2],inactive
same,outcome,[3],inactive
same,outcome,[4],inactive
same,outcome,[5],inactive
same,AC50,[6],10.3 µM (active)
same,outcome,[7],inactive
CCCCCCCCCCCCCCCC(=O)OC[C@H](O)[C@H]1OC(=O)C(O)=C1O,AC50,[1],2.33 µM (active)
CC1CCC(C(C)CS)CC1S (stereo not drawn),AC50,[2],34.6 µM (active)
same,outcome,[3],inactive
same,AC50,[4],20 µM (active)
same,outcome,[5],inactive
same,AC50,[6],30.7 µM (active)
same,AC50,[8],0.997 µM (active)
CC(C)[C@@H]1CC[C@@H](C)CC1=O,outcome,[7],inactive
CC(=O)OCc1ccc2c(c1)OCO2,AC50,[7],8.23 µM (active)
same,outcome,[9],inactive
CC(CCO)CCCC(C)(C)O (stereo not drawn),outcome,[7],inactive
O=C(O)c1ccc([N+](=O)[O-])cc1,outcome,[2],inactive
same,outcome,[3],inactive
same,outcome,[4],inactive
same,outcome,[5],inactive
same,outcome,[6],inactive
same,outcome,[10],inactive
c1ccc2c(c1)c1cccc3ccc4cccc2c4c31,outcome,[2],inactive
same,outcome,[3],inactive
same,outcome,[4],inactive
same,outcome,[5],inactive
same,outcome,[6],inactive
same,outcome,[9],inactive
same,outcome,[11],inactive
Cc1ccc2ccccc2n1,outcome,[7],inactive
same,AC50,[9],9.74 µM (active)
CCCCCCCCCCCCCOS(=O)(=O)O,outcome,[1],inactive
Nc1cc([N+](=O)[O-])ccc1Cl,outcome,[2],inactive
same,outcome,[3],inactive
same,outcome,[4],inactive
same,outcome,[5],inactive
same,outcome,[6],inactive
same,outcome,[9],inactive
CC(C)Oc1ccccc1O,outcome,[2],inactive
same,outcome,[3],inactive
same,outcome,[4],inactive
same,outcome,[5],inactive
same,outcome,[6],inactive
same,outcome,[7],inactive
C#C[C@]1(O)CC[C@H]2[C@@H]3CCC4=Cc5oncc5C[C@]4(C)[C@H]3CC[C@@]21C,outcome,[2],inactive
same,outcome,[3],inactive
same,outcome,[4],inactive
same,outcome,[5],inactive
same,outcome,[6],inactive
same,outcome,[7],inactive
same,outcome,[9],inactive
same,outcome,[12],inactive
Nc1cc(N)cc(C(=O)O)c1,AC50,[13],19.9 µM (active)
CCCCC(CC)COCCC#N (stereo not drawn),outcome,[2],inactive
same,outcome,[3],inactive
same,AC50,[4],0.0801 µM (active)
same,outcome,[5],inactive
same,outcome,[6],inactive
same,outcome,[9],inactive
same,outcome,[12],inactive
COC(=O)OC,outcome,[7],inactive
same,outcome,[9],inactive
same,outcome,[12],inactive
CC(=O)OCCOC(C)=O,AC50,[8],14.9 µM (active)
CNC[C@H](O)c1cccc(O)c1,outcome,[2],inactive
same,outcome,[3],inactive
same,outcome,[4],inactive
same,outcome,[5],inactive
same,outcome,[6],inactive
same,AC50,[8],10.6 µM (active)
CCCCO,outcome,[7],inactive
CC1(C)[C@H](C(=O)OCc2cccc(Oc3ccccc3)c2)[C@@H]1C=C(Cl)Cl,outcome,[9],inactive
CC1CCC2CC1C2(C)C (stereo not drawn),AC50,[7],21.3 µM (active)
same,outcome,[9],inactive
same,AC50,[12],1.82 µM (active)
CCO[Si](CCCS)(OCC)OCC,outcome,[7],inactive
same,AC50,[8],1.65 µM (active)
same,AC50,[9],32.1 µM (active)
same,outcome,[12],inactive
CC(C)[C@H]1CC[C@@H](C)CC1=O,outcome,[7],inactive
COC(=O)c1ccc(C)cc1,outcome,[2],inactive
same,outcome,[3],inactive
same,outcome,[4],inactive
same,outcome,[5],inactive
same,outcome,[6],inactive
same,outcome,[14],inactive
same,outcome,[12],inactive
CC1(C)[C@H]2CC[C@]1(C)[C@H](O)C2,outcome,[15],inactive
same,outcome,[7],inactive
CCc1c(C)cc(N)c(CC)c1N,outcome,[2],inactive
same,outcome,[3],inactive
same,outcome,[4],inactive
same,outcome,[5],inactive
same,outcome,[6],inactive
same,outcome,[9],inactive
CC(=O)/C=C/C1=C(C)CCCC1(C)C,outcome,[2],inactive
same,outcome,[3],inactive
same,outcome,[4],inactive
same,outcome,[5],inactive
same,outcome,[6],inactive
same,outcome,[12],inactive
